# The source made the active and inactive calls. Calls come from the whole dose curve.
# Assay: qHTS drug screen for cell cycle checkpoint inhibitors in PARPi-resistant BRCA-mutant ovarian cancer cell lines. (AID 1963452)
# Details: PEO1/OlaR viability, CellTiter-Glo luminescence, 96 h; for Z-AUC: stronger effect = lower value
# Text: Women's Malignancies Branch, Center for Cancer Research (CCR),
# National Cancer Institute (NCI), National Institutes of Health (NIH), Bethesda, MD
# Poly (ADP-ribose) polymerase inhibitors (PARPis) have changed the treatment paradigm in breast cancer gene (BRCA) - mutant high-grade serous ovarian carcinoma (HGSC). However, most patients eventually develop resistance to PARPis, highlighting an unmet need for improved therapeutic strategies. Using high-throughput drug screens, we identified ataxia telangiectasia and rad3-related protein/checkpoint kinase 1 (CHK1) pathway inhibitors as cytotoxic and further validated the activity of the CHK1 inhibitor (CHK1i) prexasertib in PARPi-sensitive and -resistant BRCA-mutant HGSC cells and xenograft mouse models. CHK1i monotherapy induced DNA damage, apoptosis, and tumor size reduction. We then conducted a phase 2 study (NCT02203513) of prexasertib in patients with BRCA-mutant HGSC. The treatment was well tolerated but yielded an objective response rate of 6% (1 of 17; one partial response) in patients with previous PARPi treatment. […] BRCA reversion mutation in previously PARPi-treated BRCA-mutant patients was not associated with resistance to CHK1i.
# Among others, 1082 oncology drugs, both approved and investigational, were prioritized based on their status in clinical trial development. […] Drugs with average Z-AUC values less than -1.0 in all three cell lines were classified as "hits" resulting in 151 oncology drug hits. The screen also confirmed cross-resistance between olaparib and other PARPis (rucaparib, niraparib, and talazoparib) in PARPi-resistant PEO1/OlaR and PEO4.
# [1] G. L. Lin, K. M. Wilson, M. Ceribelli, B. Z. Stanton, P. J. Woo, S. Kreimer, E. Y. Qin, X. Zhang, J. Lennon, S. Nagaraja, P. J. Morris, M. Quezada, S. M. Gillespie, D. Y. Duveau, A. M. Michalowski, P. Shinn, R. Guha, M. Ferrer, C. Klumpp-Thomas, S. Michael, C. McKnight, P. Minhas, Z. Itkin, E. H. Raabe, L. Chen, R. Ghanem, A. C. Geraghty, L. Ni, K. I. Andreasson, N. A. Vitanza, K. E.Warren, C. J. Thomas, M. Monje, Therapeutic strategies for diffuse midline glioma from high-throughput combination drug screening. Sci. Transl. Med. 11, (2019).
# [2] T. M. Yamamoto, A. McMellen, Z. L. Watson, J. Aguilera, R. Ferguson, E. Nurmemmedov, T. Thakar, G. L. Moldovan, H. Kim, D. M. Cittelly, A. M. Joglar, E. P. Brennecke, H. Wilson, K. Behbakht, M. J. Sikora, B. G. Bitler, Activation of Wnt signaling promotes olaparib resistant ovarian cancer. Mol. Carcinog. 58, 1770 - 1782 (2019).
# PROTOCOL TABLE (as described by Inglese J, Shamu CE and Guy RK. 2007)
# SEQUENCE No. (e.g., 1, 2, 3, etc.); […] (e.g., Cells, Incubation, Reagent, etc.); VALUE; DESCRIPTION.
# 1; Compounds; 20nL; 1536-well white tissue culture-treated plates.
# 2; Cells; 5 uL; PEO1, PEO4, and PEO1/OlaR cells at 600 cells per well.
# 3; Incubation; 96 hr; 37C, 95% humidity, 5% CO2.
# 4; Reagent; 3 uL; CellTiter-Glo (Promega).
# 5; Incubation; 15 min; room temperature.
# 6; Detection; Luminescence, PHERAstar (BMG Labtech) plate reader.
# NOTES (numbers refer to Sequence numbers above)
# 1. MIPE 5.0 compounds were acoustically dispensed by Echo Acoustic Liquid Handler (Beckman Coulter Life Sciences). Each compound was plated at an 11-point concentration range with 1:3 dilution. Bortezomib, a proteasome inhibitor (final concentration, 20 uM), was used as a positive.
# 2. PEO1, PEO4, and PEO1/OlaR were trypsinized and dispensed in 5 uLof growth medium using a Multidrop Combi dispenser at a density of 600 cells per well to allow compounds to be present during the exponential growth phase.
# 3. Plates were incubated for 96 hours at standard incubator conditions and covered by a stainless steel gasketed lid to prevent evaporation.
# 4. Three microliters of CellTiter-Glo (Promega) were added to each well.
# 5. Plates were incubated at room temperature for 15 min with a stainless-steel lid in place.
# 6. Luminescence readings were taken using PHERAstar (BMG Labtech). […]
# [1] = measured here: PEO1 parental Z-AUC
# Potency is the fitted concentration of half-maximal effect.
SMILES,Potency,Z-AUC [1],Z-AUC (measured here: PEO4 Z-AUC),Z-AUC
C/C=C1\NC(=O)[C@H]2CSSCC/C=C\[C@H](CC(=O)N[C@H](C(C)C)C(=O)N2)OC(=O)[C@H](C(C)C)NC1=O,4.9 nM (active),-3.43,-3.56,–
Cc1c(-c2ccc(-c3ccccc3F)cc2)nc2ccc(F)cc2c1C(=O)O,2750 nM (active),-1.54,-1.34,–
CCN(CC)CCNc1ccc(C)c2sc3ccccc3c(=O)c12,–,-0.605,-0.562,-1.21 (inactive)
CC#CC(=O)N1CC[C@@H](n2c(=O)n(-c3ccc(Oc4ccccc4)cc3)c3c(N)ncnc32)C1,–,0.828,1.1,1.04 (inactive)
NC(=O)c1cnc2[nH]ccc2c1NC1C2CC3C[C@H]1CC(O)(C3)C2 (some centres not stated),–,0.594,0.746,0.584 (inactive)
CSC[C@H]1CN(Cc2c[nH]c3c(N)ncnc23)C[C@@H]1O,–,0.706,1.05,1.09 (inactive)
Cc1[nH]c(/C=C2\C(=O)Nc3ccc(S(=O)(=O)Cc4c(Cl)cccc4Cl)cc32)c(C)c1C(=O)N1CCC[C@@H]1CN1CCCC1,–,0.565,0.0929,0.541 (inactive)
CN[C@@H](C)C(=O)N[C@H](C(=O)N1CCC[C@H]1C(=O)Nc1snnc1-c1ccccc1)C1CCCCC1,–,0.271,-0.618,1.43 (inactive)
O=C(Nc1cnccc1Cl)N1CCN(Cc2ccc3c(c2)OC(F)(F)O3)CC1,–,0.137,0.79,0.437 (inactive)
COc1ccc2c(c1)C(c1ccc(F)cc1)=C(CN1CCCC1)CO2,–,0.0924,0.0293,-0.385 (inactive)
CC(C)(O)[C@H]1CC[C@@](C)([C@H]2[C@@H](O)C[C@@]3(C)[C@@H]4C[C@H](O[C@@H]5O[C@H](CO)[C@@H](O)[C@H](O)[C@H]5O)[C@H]5C(C)(C)[C@@H](O[C@@H]6OC[C@@H](O)[C@H](O)[C@H]6O)CC[C@@]56C[C@@]46CC[C@]23C)O1,–,1.82,1.68,-0.0384 (inactive)
COC(=O)/C=C/C(=O)OC,–,0.852,0.675,-0.0504 (inactive)
NC(CC1c2ccccc2Oc2ccccc21)(C(=O)O)C1CC1C(=O)O (configuration not stated),–,0.493,0.591,-0.154 (inactive)
CN(C)CCOc1ccc(-c2nc(-c3ccc4c(c3)CC/C4=N\O)c(-c3ccncc3)[nH]2)cc1,–,-1.12,-1.55,-0.892 (inactive)
